In the library only some 2.9% were active in any assay of this set; here they are far more common.
Nrf2 ARE act: activates Nrf2 signaling; AREc32 ARE-luciferase reporter (MCF7-derived line), luminescence, 24 h; Potency, µM (doses to about 46.1 µM), most hits filed as activators; 410,000 compounds, 0.31% hits; AID 624171; further: nearly all actives have a fitted effect of over 65% in size
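Each well held 1000 AREc32 cells, which were incubated with compound for 24 hr at 37 deg C after overnight attachment, and ARE reporter activity was quantified by firefly luciferase luminescence.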
ATXN viability: viability counter-screen for ATXN expression inhibitors; S2 cells (HEK-293 line with an ATXN2-luciferase reporter) viability, CellTiter-Fluor protease fluorescence, 24 h; Potency, µM (doses to about 56.7 µM), usual class: cytotoxic; 400,000 compounds, 0.49% hits; further: nearly all actives have a fitted effect of over 40% in size
A549 tox: kills or reduces viability of A549 cells in Nrf2 counter-screen | A549 ARE-Fluc cells, CellTiter-Fluor viability, 18-24 h | Potency, µM (titrated, usually from 46 µM), hits mostly inhibitors | 390,000 compounds, 0.16% hits | AID 504648
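A549 ARE_Fluc cells in 5% FBS OPTI-MEM were exposed to compounds in concentration-response for 18-24 h at 37 deg C. Viability was read by CellTiter-Fluor fluorescence (Ex 405/Em 525) after 30 min, before the luciferase read.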
ATXN2 expr inh: reduces ATXN2 reporter expression in HEK-293 cells | 360,000 compounds, 0.72% hits | HEK-293 ATXN2-luciferase reporter, luminescence, 24 h | Potency, µM (highest dose often 57 µM), actives largely listed as inhibitors; further: nearly all actives have a fitted effect of over 55% in size
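qHTS (up to 57 uM final) was run with 24 h compound exposure of reporter cells at 37 °C. Each well was multiplexed: SteadyGlo luminescence measured ATXN2-luciferase expression after a fluorogenic Gly-Phe-AFC viability readout (25 uM final).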
Nrf2 block: inhibitors of Nrf2 signaling; A549 ARE-Fluc reporter, luciferase luminescence, 18-24 h; Potency, µM (top dose mostly 46 µM), actives largely listed as inhibitors; 360,000 compounds, 2.1% hits; AID 504444; further: nearly all actives have a fitted effect of over 60% in size
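Cells were seeded and rested 2 h, then exposed to compounds for 18-24 h. CellTiter-Fluor was read first as a viability measure. BugLite was added 15 min before the final luminescent read of ARE-luciferase activity in A549 cells.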
Hits are given with their value; i = inactive; ? = inconclusive; nt = not tested or not shown; [ ] = dose if it differs, or a comment. The call rests on the fitted dose curve; in most records, active means well fitted curve in the direction sought with a large enough effect; inconclusive means small, poorly fitted or top-dose-only effect, or another doubt; inactive means no such curve, though single readings can be large; an effect the other way counts as inactive or inconclusive.

SMILES | Nrf2 ARE act | ATXN viability | A549 tox | ATXN2 expr inh | Nrf2 block
CCc1nnc(NC(=O)CCC(=O)N2CCN(CCOc3ccc(C)cc3)CC2)s1 | i | i | i | i | 21µM
CCOC(=O)c1ccccc1NC(=O)Cn1ccn2nc(-c3ccc(OCC)cc3)cc2c1=O | i | i | i | i | nt
O=C(Nc1ccc2c(c1)OCO2)N1CCN(c2cccc(C(F)(F)F)c2)CC1 | i | i | i | i | 23.1µM
CCN(CC)CC(=O)Nc1c(C)cccc1C(=O)OC | nt | i | nt | i | nt
O=C(N/N=C/c1cc([N+](=O)[O-])ccc1O)c1ccc(COc2ccc3c(c2)CCC3)o1 | i | ? | ? | 7.94µM | i
COc1ccc(/C=C/C(=O)NC(=S)NNC(=O)c2cnccn2)cc1 | i | ? | ? | 14µM | ?
Fc1ccccc1Cn1c(-c2ccccc2)nc2ccccc21 | i | 31.6µM | i | ? | i
C=CCNc1nc2c(c(=O)n(C)c(=O)n2C)n1CCCCCC | i | i | i | i | 4.11µM
CCOc1ccc(-c2n[nH]c3c2C(c2cccs2)N(c2ccc(Br)cc2)C3=O)cc1 (configuration not stated) | i | nt | i | nt | 23µM
Cc1ccccc1-c1nc2c(=O)n(C)c(=O)nc-2n(C)n1 | nt | nt | 4.1µM | nt | 2.3µM
COc1cccc(-n2cc(CN(C)Cc3nc(Cc4cccc(F)c4)no3)cn2)c1 | i | i | i | i | i
CC(C)(O)[C@H]1CC[C@@](C)([C@H]2[C@@H](O)C[C@@]3(C)[C@@H]4C[C@H](O[C@@H]5O[C@H](CO)[C@@H](O)[C@H](O)[C@@H]5O)[C@H]5C(C)(C)[C@@H](O[C@@H]6OC[C@@H](O)[C@H](O)[C@@H]6O)CC[C@@]56C[C@@]46CC[C@]23C)O1 | nt | nt | nt | i | nt
N#Cc1nc(COc2ccc(-c3ccccc3)cc2)oc1NCCCN1CCOCC1 | i | ? | i | 31.6µM | ?
COc1ccc(CNC(=O)c2nc(S(=O)(=O)Cc3ccccc3)ncc2Cl)cc1 | i | 18µM | ? | nt | 18µM
CC(=O)c1ccc(N2CCN(c3ccc(C(F)(F)F)cn3)CC2)cc1 | i | i | i | ? | 9.2µM
Cc1ccc2nc(CN3CCN(S(=O)(=O)c4ccc(C(C)C)cc4)CC3)oc2c1 | i | ? | i | i | nt
C=CCC[C@@H](Cc1ccc(F)cc1)C(=O)OC[C@@H](Cc1c[nH]c2ccccc12)NC(=O)[C@@H](CC=C)CC(=O)N(CCO)Cc1ccccc1 | i | ? | ? | ? | ?
COCCNC(=O)c1cn(C2CCN(C3CCCC3)CC2)nn1 | nt | i | nt | nt | nt
Cc1ccnn1CC(=O)N1CCOc2c(cc(-c3ncc(C(F)(F)F)cc3Cl)cc2OCC2CCCO2)C1 (configuration not stated) | nt | i | nt | nt | nt
CCCCC(C)(C)[C@H](O)C=C[C@H]1[C@H](O)CC(=O)[C@H]1CC=CCCCC(=O)O | nt | nt | nt | i | nt
S=c1[nH]nc(COc2ccccc2)n1/N=C/C=C/c1ccco1 | 13µM | i | i | i | i
Cc1ccc(S(=O)(=O)/N=C2\C=C(Nc3ccc(O)cc3)C(=O)c3ccccc32)cc1 | i | 4µM | 16µM | 6.3µM | 18µM
O=C(CNC(=O)C1COc2ccccc2O1)N/N=C\c1cccc(O)c1 (configuration not stated) | i[9.22 µM] | i | i | i | i
COc1ccc(-c2csc(/C(C#N)=C\c3ccc(OC)c([N+](=O)[O-])c3)n2)cc1 | i | i | i | i | i
C=C1C(=O)[C@]23C[C@H]1CC[C@H]2[C@]1(C)[C@@H](OC(C)=O)CC[C@@](C)(C(=O)O)[C@H]1C[C@@H]3OC(C)=O | i | ? | nt | 18µM | nt
SMILES | Nrf2 ARE act | ATXN viability | A549 tox | ATXN2 expr inh | Nrf2 block
O=c1c2[nH]c3ccccc3c2ncn1Cc1ccco1 | i | i | i | i | i
CC(C)S(=O)(=O)c1csc(NC(=O)Nc2cc(Cl)ccc2Cl)c1Cl | i | ? | i | i | 18.4µM
CCCCc1c(C)nc2c(-c3ccc(Cl)cc3)c(C)[nH]n2c1=O | i | ? | i | ? | 5.8µM
O=c1c2ccccc2c(-c2cccc(C(F)(F)F)c2)nn1-c1ccccc1 | i | i | i | i | i
COc1ccc(C(=O)NNC(=O)c2ccc3ccccc3n2)cc1 | ? | nt | i | 20µM | ?
Cn1c(=S)oc2ccccc21 | i | i | i | i | i
COc1ccc(OC)c(NC(=O)c2c(NCc3ccc(N(C)C)cc3)sc3c2CCCC3)c1 | i | 22µM | ? | ? | nt
Cc1c(CC(=O)N2CCN(C(=O)C3COc4ccccc4O3)CC2)c(=O)oc2cc(O)ccc12 (configuration not stated) | i | ? | i | i | i
CN(C)CC[C@H](CSc1ccccc1)Nc1ccc(S(=O)(=O)NC(=O)c2ccc(N3CCN(Cc4ccccc4-c4ccc(Cl)cc4)CC3)cc2)cc1[N+](=O)[O-] | nt | nt | nt | i | nt
CSc1ccc2cc(CNCc3ccccc3F)c(N3CCCC(CO)C3)nc2c1 (configuration not stated) | nt | i | nt | nt | nt
CC(C)Cn1nc(NC(=O)c2cccc(Cl)c2)c2cc3ccccc3nc21 | i | nt | i | i | i
COc1ccc(C2NN=C(c3ccc(C)cc3)S2)cc1 (configuration not stated) | i | i | i | nt | ?
Cc1oc(-c2ccc(Cl)cc2)nc1CS(=O)CC(=O)NCCCN1CCCC(C)C1 (configuration not stated) | i | i | i | i | i
Cc1ccc(C(=O)Nc2ccc(NC(=O)c3cccs3)cc2)cc1[N+](=O)[O-] | i | i | i | i | i
CCOc1ccc(CCNC(=O)CCc2c(C)nc3cc(-c4ccccc4OC)nn3c2C)cc1 | i | nt | i | nt | 15µM
COc1ccc2[nH]c3c(c2c1)CCN1C(=O)C(CC(=O)NCCC2=CCCCC2)C[C@H](C(=O)N2CCCCC2)[C@@]31CCc1ccccc1 (some centres not stated) | i | i | i | i | 18.4µM
CCOCCCn1c(C)nc2c(c1=O)c1nc3ccccc3nc1n2CCC1=CCCCC1 | i | ? | ? | i | 13µM
CCOc1cc(CNc2ccc(O)cc2)cc(Cl)c1OCc1ccccc1 | i | 22µM | ? | 32µM | ?
C=CCNc1nc2c(c(=O)n(C)c(=O)n2C)n1Cc1ccc(F)cc1 | i | i | i | i | 8.2µM
CCCCCCCCCCOC(=O)Cn1c(COc2ccc(OC)cc2)[n+](C)c2ccccc21 | i | ? | ? | ? | 21µM
CC(=O)OCC(=O)C1(O)CCC2C3CC(C)C4=CC(=O)C=CC4(C)C3=CCC21C (configuration not stated) | i | i | i | i | 2.1µM
CCOC(=O)N1CCN(C(=O)c2ccc(-c3ccccc3OC)nc2N2CCC(N3CCCC(CO)C3)CC2)CC1 (configuration not stated) | nt | i | nt | nt | nt
CCC1(C)Cc2c(sc3nnn(Cc4ccccc4Cl)c(=O)c23)CO1 (configuration not stated) | i | i | i | i | 14.6µM
CCOc1ccc(CCNC(=O)C2CCCN(S(=O)(=O)N(C)c3ccc(F)cc3)C2)cc1 (configuration not stated) | i | nt | i | nt | ?
CCc1ccc(NC(=O)c2cnn3c(C)cc(C)nc23)cc1 | nt | nt | i | nt | ?
Cn1c(N)c(C(=O)COC(=O)c2nc(Cl)ccc2Cl)c(=O)n(C)c1=O | 2.24µM | i | i | i | i
O=C(NCCN1CCOCC1)c1ccc2ccccc2c1 | i | i | i | i | i
CN[C@@H](C)[C@H]1[C@H](O)C[C@@]2(C)[C@@H]3CC[C@H]4C(C)(C)[C@@H](NC)CC[C@@]45C[C@@]35CC[C@]12C | nt | nt | nt | i | nt
